MITF inh – inhibitors of MITF, primary screen, MITF inhibitor project, cell-based, luminescence. inhibition, % (test concentration not listed). AID 2240, 2010. TRPM1 promoter luciferase, 24 h. 0.28% of 37,000 active; in the data active means inhibition above about 85%; inconclusive means no clear call, values can overlap the other calls; inactive means below about 68%;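 further: human melanocyte line stably carrying TRPM1 promoter luciferase reporter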
Shh pathway inh – Hedgehog pathway signaling inhibitors, primary screen, luminescence, Shh-LIGHT2 cells, Gli-luciferase; inhibition, % (concentration not given with the values); 2.1% of 22,000 active; AID 2313, 2010; Shh-LIGHT2 Gli-luciferase reporter, 30 h;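 active means mean inhibition across valid replicates above about 65%, limit read from the data; inconclusive means mean under the limit, yet half or more replicates past it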;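 further: pathway switched on by Shh-conditioned medium diluted 1 in 25 in low serum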
NOMO-1 viab – NOMO-1 AML cell viability reduction, primary screen, STK33 inhibitor project, CellTiter-Glo luminescence | NOMO-1 AML viability, 72 h | inhibition, % (no concentration beside the values) | 7.5% of 37,000 active; in the data active means inhibition above about 80%; inconclusive means no clear call, values can overlap the other calls
Each line names hits and unclear results; the compound was inactive in the other large screens. Sampled rows, rich in hits. Any-hit rate of the full collection: about 7.9%.

C[C@@H]1CN([C@@H](C)CO)C(=O)c2cccc(NC(=O)C3CC3)c2O[C@@H]1CN(C)C(=O)NC1CCCCC1	none
C[C@H](CO)N1C[C@H](C)[C@H](CN(C)Cc2ccc(-c3ccccc3)cc2)Oc2c(NC(=O)Nc3ccc(C(F)(F)F)cc3)cccc2C1=O	NOMO-1 viab 82
C[C@@H]1CN([C@@H](C)CO)C(=O)c2cccc(NS(C)(=O)=O)c2O[C@@H]1CN(C)Cc1ccccc1	none
COc1cccc(C(=O)/C=c2\[nH]c(=O)/c(=C\c3cccs3)s2)c1	NOMO-1 viab 104
C[C@H]1CN([C@@H](C)CO)C(=O)Cc2cc(NC(=O)Nc3ccc(C(F)(F)F)cc3)ccc2O[C@@H]1CN(C)C(=O)Nc1ccc(C(F)(F)F)cc1	none
CC1(C)c2ccccc2N(CCC(N)=O)C12C=Cc1c(ccc3ccccc13)O2 (stereo not given)	NOMO-1 viab 88
C[C@@H]1CN([C@H](C)CO)C(=O)c2cc(NC(=O)Nc3ccc(C(F)(F)F)cc3)ccc2O[C@@H]1CN(C)CC1CC1	none
C[C@@H]1CN([C@H](C)CO)C(=O)Cc2cc(NC(=O)CCCCCC(=O)Nc3ccccc3N)ccc2O[C@@H]1CN(C)Cc1ccc(C(F)(F)F)cc1	NOMO-1 viab 141 (no result: Shh pathway inh)
C[C@H]1CN([C@@H](C)CO)C(=O)c2cc(NC(=O)NC3CCCCC3)ccc2O[C@H]1CN(C)Cc1ccc(C(=O)Nc2ccccc2N)cc1	none (no result: Shh pathway inh)
CCc1c(O)cc(O)c2c1O[C@H](C)CC2=O	none
C[C@@H]1CN([C@@H](C)CO)C(=O)Cc2cc(NC(=O)Nc3ccc4c(c3)OCO4)ccc2O[C@@H]1CN(C)Cc1ccc(Cl)c(Cl)c1	none
O=C(NCc1ccco1)c1cc([N+](=O)[O-])ccc1Sc1nc2ccccc2[nH]1	none (no result: Shh pathway inh)
C=C1CC[C@H]2[C@@](C)(CCC(O)[C@@]2(C)CO)[C@@H]1CCC1=CCOC1=O (stereo not given in full)	none
COc1ccc(NC(=O)Nc2cccc3c2O[C@H](CN(C)Cc2ccc(Oc4ccccc4)cc2)[C@H](C)CN([C@@H](C)CO)C3=O)cc1	NOMO-1 viab 113
COc1ccc(C)cc1NC(=O)CN1C(=O)c2cccc3cccc1c23	none (no result: Shh pathway inh)
CC(C)(C)c1ccc(C(O)CCCN2CCC(C(O)(c3ccccc3)c3ccccc3)CC2)cc1 (stereo not given)	NOMO-1 viab 142
C[C@H](CO)N1C[C@H](C)[C@H](CN(C)C(=O)Nc2ccc3c(c2)OCO3)Oc2ccc(NC(=O)Cc3ccccc3)cc2C1=O	none
Cc1ccc(NC(=O)COc2ccccc2)c(NC(=O)c2ccccc2I)c1	none (no result: Shh pathway inh)
C[C@@H]1CN([C@H](C)CO)C(=O)Cc2cc(NC(=O)c3ccncc3)ccc2O[C@@H]1CN(C)Cc1ccc(C(=O)Nc2ccccc2N)cc1	none (no result: Shh pathway inh)
Cc1ccccc1OCC(O)Cn1c2ccccc2c2ccccc21 (stereo not given)	none
Cc1cccc(NC(=O)CC2OCCN(Cc3ccccc3)C2=O)c1 (stereo not given)	none (no result: Shh pathway inh)
C[C@H]1CN([C@@H](C)CO)C(=O)c2cccc(NC(=O)C3CC3)c2O[C@@H]1CN(C)S(=O)(=O)c1ccc(Cl)cc1	none
COc1ccc(CN(C)C[C@H]2Oc3ccc(NC(=O)CCCCCC(=O)Nc4ccccc4N)cc3CC(=O)N([C@@H](C)CO)C[C@@H]2C)cc1	none (no result: Shh pathway inh)
COc1cccc(NC(=O)CSc2nnc(-c3ccc(Cl)cc3)n2-c2cccc(C)c2)c1	MITF inh inconclusive, NOMO-1 viab 122.9 (no result: Shh pathway inh)
C[C@H]1CN([C@@H](C)CO)C(=O)c2cc(NS(=O)(=O)c3ccc(F)cc3)ccc2O[C@H]1CN(C)Cc1ccc(-c2ccccc2)cc1	none (no result: Shh pathway inh)
Cc1ccc(S(=O)(=O)Nc2cccc3c2O[C@@H](CN(C)Cc2ccc(Cl)c(Cl)c2)[C@@H](C)CN([C@H](C)CO)C3=O)cc1	Shh pathway inh 113.2, NOMO-1 viab 119.0
COc1cccc(C(=O)Nc2sc3c(c2C(=O)NCc2cccnc2)CCCC3)c1	none (no result: Shh pathway inh)
CNC[C@@H]1Oc2ccc(NC(=O)NC3CCCCC3)cc2C(=O)N([C@H](C)CO)C[C@H]1C	none (no result: Shh pathway inh)
CNC[C@H]1Oc2ccc(NC(=O)Cc3cn(C)c4ccccc34)cc2C(=O)N([C@H](C)CO)C[C@@H]1C	none (no result: Shh pathway inh)
Cc1cc(C)nc(S/C=C/C(=O)c2ccc(Cl)cc2)n1	NOMO-1 viab 121
CN(CC(=O)Nc1ccc(Cl)c(Cl)c1)S(=O)(=O)c1ccc(F)cc1	none (no result: Shh pathway inh)
COc1ccc(NC(=O)Nc2ccc3c(c2)C(=O)N([C@@H](C)CO)C[C@@H](C)[C@@H](CN(C)Cc2ccc(Oc4ccccc4)cc2)O3)cc1	Shh pathway inh 94.0, NOMO-1 viab 116.7
C[C@H]1CN([C@@H](C)CO)C(=O)c2cc(N(C)C)ccc2O[C@@H]1CN(C)Cc1ccc(Cl)c(Cl)c1	none
C[C@@H]1CN([C@H](C)CO)C(=O)c2cccc(NC(=O)Nc3ccc(F)cc3)c2O[C@H]1CN(C)Cc1ccc(C(F)(F)F)cc1	NOMO-1 viab 83
COc1ccc(OC)c(NC(=O)CSc2nc(C)cc(=O)[nH]2)c1	none (no result: Shh pathway inh)
C[C@@H]1CN([C@@H](C)CO)C(=O)c2cccc(NC(=O)Nc3ccc(C(F)(F)F)cc3)c2O[C@@H]1CN(C)S(=O)(=O)c1ccc(Cl)cc1	MITF inh 87, Shh pathway inh inconclusive, NOMO-1 viab 122
C[C@H]1CN([C@@H](C)CO)C(=O)Cc2cc(NC(=O)Nc3ccc(F)cc3)ccc2O[C@H]1CN(C)Cc1ccc(Cl)c(Cl)c1	NOMO-1 viab 127
COc1ccc(S(=O)(=O)N(C)C[C@H]2Oc3c(NC(=O)Nc4ccc(C(F)(F)F)cc4)cccc3C(=O)N([C@@H](C)CO)C[C@H]2C)cc1	NOMO-1 viab 120.8
c1ccc(C(c2ccccc2)N2CCC2)cc1	none
C=C1C(=O)OC2CC3(C)CCC=C(CO)C3CC12 (stereo not given)	none (no result: MITF inh, NOMO-1 viab)
C[C@@H]1CN([C@@H](C)CO)C(=O)Cc2cc(NC(=O)Nc3ccc(F)cc3)ccc2O[C@@H]1CN(C)C(=O)Nc1ccc(C(F)(F)F)cc1	none (no result: Shh pathway inh)
Cc1noc(C)c1NC(=O)Nc1ccc2c(c1)C(=O)N([C@H](C)CO)C[C@@H](C)[C@@H](CN(C)Cc1ccncc1)O2	none
Cc1cc(C)c(NC(=O)CSc2nnc(-c3ccncc3)n2-c2ccccc2)c([N+](=O)[O-])c1	none (no result: Shh pathway inh)
C[C@@H]1CN([C@@H](C)CO)C(=O)c2cccc(NC(=O)Nc3ccc4c(c3)OCO4)c2O[C@@H]1CN(C)C(=O)Nc1ccc2c(c1)OCO2	none
O=C1NC(=O)C(=Cc2ccc(-c3ccccc3)o2)C(=O)N1	NOMO-1 viab 126
C[C@@H]1CN([C@@H](C)CO)C(=O)Cc2cc(NC(=O)c3ccncc3)ccc2O[C@@H]1CN(C)Cc1ccc(C(=O)Nc2ccccc2N)cc1	none (no result: Shh pathway inh)
Cc1cc(C(=O)Nc2cccc3c2O[C@@H](CN(C)S(=O)(=O)c2ccc(Cl)cc2)[C@H](C)CN([C@H](C)CO)C3=O)n(C)n1	none
Cc1cc(C)c2oc(-c3ccc(NC(=O)COc4ccc([N+](=O)[O-])cc4)cc3)nc2c1	none (no result: Shh pathway inh)

Assay outcomes deposited in PubChem by Broad Institute.
